Mcl1 Noxa PPI: disrupts binding of human Mcl-1 to Noxa peptide; Q07820; TR-FRET Mcl-1/Noxa peptide binding, 2 h; inhibition, % at 21.7 µM; actives 1.5% (n = 220,000);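 active = compounds that cut the protein-peptide binding signal by more than 50% relative to plate controls in a single-dose test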;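 also: His-tagged Mcl-1 with rhodamine Noxa BH3 peptide and terbium anti-His antibody; 0% = Mcl-1 plus Noxa peptide wells and 100% = peptide-only wells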
Target sequence (Q07820 whole entry, looked up): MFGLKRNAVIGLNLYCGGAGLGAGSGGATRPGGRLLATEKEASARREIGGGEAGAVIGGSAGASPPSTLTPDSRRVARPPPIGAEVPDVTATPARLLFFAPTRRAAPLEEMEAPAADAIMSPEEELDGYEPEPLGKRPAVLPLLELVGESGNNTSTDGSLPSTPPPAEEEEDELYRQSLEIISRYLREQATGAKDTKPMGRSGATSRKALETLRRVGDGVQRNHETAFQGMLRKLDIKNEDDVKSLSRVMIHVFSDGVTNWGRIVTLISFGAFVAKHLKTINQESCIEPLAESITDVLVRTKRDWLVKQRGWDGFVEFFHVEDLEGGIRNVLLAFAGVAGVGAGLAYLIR
Mcl1-Bid inh: disrupts binding of human Mcl-1 to Bid peptide | Q07820 | TR-FRET Mcl-1/Bid-Dy647 peptide binding, 1536-well | inhibition, % at 21.7 µM | actives 0.97% (n = 220,000) | AID 1021;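 active = compounds that cut the binding signal by more than half at the single screening dose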;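 also: His-tagged Mcl-1 with europium anti-His antibody binding Bid BH3 peptide; 0% = Mcl-1 plus peptide wells and 100% = peptide-only wells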
MCL1-BIM inh: disrupts human MCL1 binding to BIM-BH3 peptide. Q07820. GST-MCL1 / FITC-Bim-BH3 fluorescence polarization. inhibition, % at 10.9 µM. actives 0.68% (n = 320,000);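 active = inhibition above the mean inhibition of all tested compounds plus 3 SD, set per campaign, cut at about 40% in these data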;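 also: 0% = DMSO wells and 100% = unlabeled Bim-BH3 peptide control; higher means more loss of mP so more displacement of Bim peptide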
Mcl-1 Bim block: inhibitors of Bim-Mcl-1 interaction, human. inhibition, % at 10 µM. Bead-based flow cytometry, Bim peptide-Mcl-1 binding. AID 1009. actives 0.1% (n = 190,000); in the data active = inhibition above about 40%;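 also: 0% = no compound tracer wells and 100% = peptide blocker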
* marks the source's active call; other numbers are inactive results; x = no result given; + = active, no number; ! = not confirmed by another sample. Compounds with a hit are over-represented: about 2% of the library has one in this group of screens.

SMILES	Mcl1 Noxa PPI	Mcl1-Bid inh	MCL1-BIM inh	Mcl-1 Bim block
O=C(CCCSc1ccccc1)Nc1nc(-c2ccco2)c(-c2ccco2)s1	52.1*	-5.7	22.3	-1.0
O=C1S/C(=C/c2ccc(N3CCOCC3)o2)C(=O)N1Cc1ccc(F)cc1	34.6	12.4	-117.5	0.0
CC(=O)c1ccc(OCC(O)CN2CCN(Cc3ccc4c(c3)OCO4)CC2)cc1 (stereo unspecified)	27.8	52.1*!	5.1	0.0
C=CCNC(=S)NNC(=O)c1ccc([N+](=O)[O-])cc1	67.6*	-13.3	16.0	0.0
O=[N+]([O-])c1ccc(/C=N/NC(=S)Nc2ccc(Cl)cc2Cl)s1	87.5*	79.6*	-3.4	x
O=C(Cc1ccc(Cl)cc1)Nc1cc(Cl)ccn1	x	x	-0.3	x
CS(=O)(=O)N(CC(=O)Nc1ccccc1Br)Cc1ccccc1	x	x	12.7	x
O=C(/C=C/c1ccc(O)c(O)c1)c1ccc(S(=O)(=O)N2CCCCCC2)cc1	64.9*	-43.9	20.8	-2.0
CN(C)c1ccc2c3c(ccc(N(C)C)c13)C(=O)OC2	-9.1	-58.0	6.0	x
O=[N+]([O-])c1cccc(COc2ncnc3cc([N+](=O)[O-])ccc23)c1	52.5*	-50.4	-1.3	x
CC(C)N1C(=O)/C(=C/c2nc3ccccc3c(=O)n2-c2ccccc2)c2ccccc21	54.9*	77.9*	6.5	0.0
Oc1ccccc1Nc1nc(NCc2ccco2)c2ccccc2n1	60.2*	-47.3	-7.4	x
O=C(O)CCCN1C(=O)/C(=C\c2ccccc2OCc2ccccc2)SC1=S	x	x	10.0	x
CN(C)c1ccc(/C=c2\sc3nc(-c4ccccc4)nn3c2=O)cc1	78.8*	73.1*	x	-4.0
COCCCNc1ncnc2c1sc1nc(-c3ccco3)c3c(c12)CC(C)(C)OC3	32.5	-6.1	1.4	x
CC(/C=C1\SC(=S)N(NS(=O)(=O)c2ccc(C)cc2)C1=O)=C\c1ccccc1	93.5*	66.4*	2.5	x
COc1ccc(Cl)cc1NC(=O)C(C)N1CCN(C/C=C/c2ccccc2)CC1 (stereo unspecified)	27.8	51.3*	3.0	-5.0
CCCC(C)NC(=O)c1cc(S(=O)(=O)N2CCCCCC2)ccc1OC (stereo unspecified)	x	x	-8.8	x
COc1ccc(C2C=C(c3cccs3)Nc3nc(CCCO)nn32)cc1 (stereo unspecified)	-12.5	-107.5	+	-2.0
CC(=O)Nc1ccc(NC(=O)CCc2nc3sc4c(c3c(=O)[nH]2)CCCC4)cc1	x	x	8.1	x
O=C(Nc1cc2cccc([N+](=O)[O-])c2oc1=O)c1cccs1	62.3*	-30.3	7.0	0.0
NS(=O)(=O)c1ccc(CCNC(=O)C(=O)c2c[nH]c3ccccc23)cc1	7.3	98.7*	13.8	-4.0
Cc1cc(NS(=O)(=O)c2ccc(NC(NC(=O)C(C(F)(F)F)C(F)(F)F)(C(F)(F)F)C(F)(F)F)cc2)no1	40.1	70.7*	x	1.0
Fc1ccc(NC(=S)N2CCCN(c3ccc(C(F)(F)F)cn3)CC2)c(F)c1	18.2	-37.7	6.6	x
CSc1nc(SCCO)c2sc3nc(-c4ccco4)c4c(c3c2n1)CC(C)(C)OC4	99.2*	84.7*	x	6.0
SMILES	Mcl1 Noxa PPI	Mcl1-Bid inh	MCL1-BIM inh	Mcl-1 Bim block
O=S(=O)(c1ccc(Oc2ccc(-c3nnco3)cc2)nc1)N1CCC(Cc2ccccc2)CC1	-75.4	59.2*	-5.1	-1.0
Cc1ccc2c(c1)C1C=CCC1C(C(=O)O)N2 (stereo unspecified)	107.3*	88.6*	108.1*	9.0
O=c1[nH]c(=S)[nH]c2c1C(c1ccc(Br)cc1)c1c([nH]c(=S)[nH]c1=O)O2	x	x	72.1*	x
O=C(/C=C/c1ccco1)NC(=S)Nc1cc(-c2nc3ccccc3s2)ccc1Cl	64.2*	62.9*	-1.6	-4.0
CCOc1ccc(NC(=O)Nc2cc(C(=O)O)ccc2N2CC3CC(C2)c2cccc(=O)n2C3)cc1 (stereo unspecified)	x	x	-6.6	x
COc1cccc(=O)c2c(C)n(-c3cc(C)cc(C)c3)c(C)c12	0.0	-33.8	-0.4	-4.0
CCCCn1c(-c2ccc(Cl)cc2)nc2c(=O)n(C)c(=O)[nH]c21	76.0*	-28.6	x	-1.0
CC1(c2nnc(-c3cccc(Cl)c3)o2)CC(c2ccccc2F)=NO1 (stereo unspecified)	x	x	2.8	x
O=C(CN1C(=O)C2CC=C(Cl)CC2C1=O)NCc1ccccc1 (stereo unspecified)	-3.9	-20.0	42.1*	1.0
Cc1ccc(-c2cc(-c3ccccc3Cl)c(C#N)c(N)n2)o1	60.1*	28.3	23.3	1.0
O=C(NCCN1CCOCC1)c1cc(Cl)ccc1[N+](=O)[O-]	6.6	5.2	-2.9	73.0*
CC(/C=C1\SC(=S)N(NS(=O)(=O)c2ccccc2)C1=O)=C\c1ccccc1	78.5*	-9.7	15.0	x
O=C(Cc1n[nH]c(=O)[nH]c1=O)N/N=C/CCc1ccccc1	-2.2	-19.9	3.8	x
Cc1ccccc1NS(=O)(=O)c1ccc(OCC(=O)N2CCCC2)cc1	57.6*	3.6	-3.0	-2.0
O=C1ON=C(c2ccc(Cl)cc2)/C1=C/c1ccc(O)cc1	65.8*	-49.9	-0.7	-6.0
COc1ccc(CN2CCN(c3ncccn3)CC2)c(OC)c1	18.0	36.2	3.9	1.0
Clc1ccc(OCCN2CCCCC2)c(Cl)c1	34.6	75.5*	4.2	2.0
CCOc1ccc(C(=O)NC(=S)Nc2cccnc2)cc1[N+](=O)[O-]	12.6	-7.7	2.5	-1.0
COc1ccc(/C=C(\C#N)C(=O)OCC(=O)NCc2ccccc2)cc1	7.2	-22.5	3.8	-4.0
COCCNc1ncnc2c1[nH]c1ccccc12	-4.2	-12.9	-2.7	x
O=c1cc(O)c2sc(Nc3ccc(F)c(Cl)c3)nc2[nH]1	52.8*	-94.0	-25.1	3.0
CCn1c(SCC(=O)N2CCOCC2)nc2oc3c(Cl)cc(Cl)cc3c(=O)c2c1=O	53.6*	-65.6	21.1	0.0
N#CC1=C(N)C(C#N)(C#N)[C@H](c2cccnc2)[C@H]2CN(C(=O)OCc3ccccc3)CC=C12	-2.0	-14.2	12.3	-3.0
COC(=O)c1sc(NC(=O)c2cc(C)on2)nc1C	x	x	5.9	x
NC(=S)N/N=C/c1ccc(-c2ccc([N+](=O)[O-])cc2)o1	52.0*	-14.1	-78.5	0.0
CCOC(=O)c1ccc(NS(=O)(=O)c2c(N)n(C)c(=O)n(C)c2=O)cc1	x	x	5.0	x
O=C(CN1C(=O)/C(=C2\SC(=S)N(C3CCS(=O)(=O)C3)C2=O)c2ccccc21)Nc1ccccc1 (stereo unspecified)	120.7*	99.1*	11.3	-3.0
